Screening results as filed in PubChem.
Most compounds without a hit are left out; they make up all but 6.8% or so of the library.
C diff growth: C. difficile growth inhibition; growth activity, negative = inhibition, % at 16 µg/mL (by protocol); 86,000 tested, 0.25% active; AID 1259249; Clostridium difficile clinical isolate growth, OD600, 24 h; active compounds read low;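 active = mean growth activity at or below -80% and every replicate also at or below -80%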
Tcruzi prolif: blocks T. cruzi growth in NIH3T3 culture; T. cruzi beta-gal in NIH3T3, GalScreen luminescence, 90 h; inhibition, % at 8.34 µM; 77,000 tested, 5.9% active;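 active = mean inhibition above about 93%, with at least 55% of replicates each passing it, limit read from the data, passing the limit was not always enough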
Pf Dd2 growth: inhibitors of Plasmodium falciparum Dd2 growth | P. falciparum Dd2 growth, SYBR Green, 72 h; active compounds read low | activity change, % at 10 µM | 94,000 tested, 2.3% active; in the data active = activity change below about -80%
Numbers stand for hits; 0 = inactive; - = no result given.

SMILES	C diff growth	Tcruzi prolif	Pf Dd2 growth
CO[C@@H]1CN(C)C(=O)c2ccc(NC(=O)Nc3ccc(C(F)(F)F)cc3)cc2OC[C@@H](C)NC[C@@H]1C	0	-	-83.3
O=C(c1ccc2c(c1)OCO2)N1CC(=O)N2[C@H](CO)[C@H](c3ccc(C#CCC4CCCC4)cc3)[C@H]2C1	0	-	0
O=C(c1ccc(F)cc1)N1CC(=O)N2[C@H](C1)[C@@H](c1ccc(-c3cccnc3)cc1)[C@@H]2CO	0	-	-89.2
C[C@H]1CN([C@@H](C)CO)C(=O)c2cccc(NS(=O)(=O)c3cn(C)cn3)c2O[C@H]1CN(C)C(=O)Nc1ccc(C(F)(F)F)cc1	0	0	-85.0
COc1ccc2c3c(n(C)c2c1)[C@@H](CO)N(C(=O)Nc1ccc(F)cc1)CC31CN(Cc2ccccc2F)C1	0	-	-88
C[C@H]1CN([C@@H](C)CO)C(=O)Cc2cc(NC(=O)Nc3ccc(C(F)(F)F)cc3)ccc2O[C@H]1CN(C)Cc1ccc(C(=O)Nc2ccccc2N)cc1	0	0	0
COCC#Cc1ccc2c(c1)O[C@H](CN(C)CC1CCCCC1)[C@H](C)CN([C@H](C)CO)S2(=O)=O	0	0	0
COc1ccc(CN(C)C[C@@H]2Oc3c(NC(=O)CCCCCC(=O)Nc4ccccc4N)cccc3C(=O)N([C@H](C)CO)C[C@H]2C)cc1	0	-	-89.9
Cc1ccc(S(=O)(=O)N[C@@H]2CC[C@@H](CCNC(=O)C3CCCC3)O[C@@H]2CO)cc1	0	-	0
CC(C)CC#Cc1ccc2c(c1)O[C@H](CN(C)C(=O)c1ccccc1)[C@@H](C)CN([C@H](C)CO)S2(=O)=O	0	-	0
C[C@@H]1CN([C@@H](C)CO)C(=O)c2cc(NC(=O)NC3CCCCC3)ccc2O[C@@H](C)CCCCO[C@@H]1CN(C)C(=O)Nc1ccc2c(c1)OCO2	0	0	0
CC(C)NC(=O)N1CC2(C1)[C@H](c1ccccc1)[C@@H](CO)N2C(=O)C1CC1	0	-	0
CCCC#Cc1ccc2c(c1)O[C@H](CN(C)C(=O)c1cnccn1)[C@@H](C)CN([C@H](C)CO)S2(=O)=O	-	0	0
COc1ccccc1C#Cc1ccc([C@@H]2[C@@H](CO)N(C(=O)C3CCC3)[C@H]2C#N)cc1	0	0	0
O=C(c1ccc2c(c1)OCO2)N1CC(=O)N2[C@H](CO)[C@@H](c3ccc(C#CCC4CCCC4)cc3)[C@@H]2C1	0	-	0
C[C@@H]1CCCCO[C@H](CN(C)C(=O)CCC(F)(F)F)[C@@H](C)CN([C@H](C)CO)C(=O)c2cc(NC(=O)Nc3ccc4c(c3)OCO4)ccc2O1	0	0	-83
C/C=C/c1ccc2c(c1)O[C@H](CN(C)Cc1ccncc1)[C@H](C)CN([C@@H](C)CO)S2(=O)=O	0	0	0
O=C(c1ccc(F)cc1)N1CCCCN2[C@H](C1)[C@H](c1ccc(C#CC3(O)CCCC3)cc1)[C@@H]2CO	0	0	0
C[C@H](CO)N1C[C@H](C)[C@@H](CN(C)Cc2ccncc2)OCCCC[C@H](C)Oc2ccc(NS(=O)(=O)c3cccs3)cc2C1=O	0	0	0
C[C@H]1CN([C@@H](C)CO)C(=O)Cc2cc(NC(=O)Nc3ccc(F)cc3)ccc2O[C@H]1CN(C)Cc1ccc(C(=O)Nc2ccccc2N)cc1	0	-	-83
C[C@@H]1CN([C@@H](C)CO)S(=O)(=O)c2ccc(C#Cc3ccc(F)cc3)cc2O[C@@H]1CN(C)C(=O)NC1CCCCC1	0	0	0
O=C(NCC(F)(F)F)[C@@H]1[C@@H](CO)[C@@H]2Cn3c(ccc(-c4ccncc4)c3=O)[C@@H]2N1Cc1ccncc1	0	0	-
O=C1CN(S(=O)(=O)c2ccccc2)C[C@@H]2[C@H](c3ccc(C#CCc4ccccc4)cc3)[C@@H](CO)N12	0	-	-84.2
COc1ccc(-c2ccc3c(c2)O[C@@H](CN(C)C(=O)Nc2ccccc2F)[C@H](C)CN([C@@H](C)CO)S3(=O)=O)cc1	0	0	0
COCC#Cc1ccc([C@H]2[C@H](CO)N3C(=O)CN(C(=O)CN4CCOCC4)C[C@@H]23)cc1	0	-	-85.3
CO[C@H]1CN(C)C(=O)c2cc(NC(=O)Cc3ccccc3)ccc2OC[C@H](C)N(C(=O)c2ccccc2F)C[C@H]1C	-	0	-89
CC(=O)N1CC2(C1)[C@H](c1ccccc1)[C@H](CO)N2Cc1cccc(Cl)c1	0	-	0
C[C@@H]1CN([C@H](C)CO)C(=O)CCCn2cc(nn2)CO[C@@H]1CN(C)Cc1ccc(Cl)c(Cl)c1	0	0	0
N#C[C@@H]1[C@H](c2ccc(C3=CCCCC3)cc2)[C@H](CO)N1C(=O)NC1CCCC1	0	-	-83
C[C@@H]1CN([C@H](C)CO)C(=O)c2cccc(NC(=O)C3CCOCC3)c2O[C@@H]1CN(C)Cc1ccc(C(=O)Nc2ccccc2N)cc1	0	0	0
